# Reference: the OligoGym collection
# Molecular target: ANKRD53
# Test: pooled miR-30 sensor sort-seq; sequence = guide strand
# Settings: shRNA
row,Sequence,sensor-assay potency score (higher = more potent)
1,AAACTTGTACTCCTCTACCAGG,-1.13
2,TGATAGTAGAGAAATGTCCTGC,0.127
3,TTGCTTGGTATTGGAGACCAGA,-0.812
4,TTGGACTCCGCGTCAGTCCAGG,-1.11

# Molecular target: ANTXR1
# Test: as above
# Settings: shRNA
row,Sequence,sensor-assay potency score (higher = more potent)
1,TTATATTCTGCCTTGTTCCAGA,-0.0343
2,TAAAGTGAGTGAATGAAGCTGG,0.662
3,TTATTGATTAAACAGATCCAGA,-1.04
4,TGTCTCTACACTGTGAGCCTGG,-0.327
5,TTGTATACACACACATGCCTTA,-0.352
6,TTGAGTTTCTTACCACACCAGG,-1.02
7,TTCTCATTGAGTGTGACCGAGT,-0.633
8,TCATTGATCTTGAAGCTGCAGA,-0.552
9,TTGGAGAGTACCACTTCCGGGG,-0.563
10,TTGATAATCACAGTGCAGCAGA,-0.3
11,TTTTCCATCAGTAAACACCTGC,0.177

# Molecular target: ANXA11
# Test: as above
# Settings: shRNA
row,Sequence,sensor-assay potency score (higher = more potent)
1,TTCATCAGTGCCAACCCCCTTG,0.00983
2,TATTCTTGAGACATTTCACCAC,0.412
3,TTGAACTGCCCCGCATAGGTGG,-0.724
4,TTTAATTCTCGGATGTGCTCAT,0.906
5,TTTGATCAAATCCTTGCCGTAA,-0.559
6,TATCTCATAAATGTCAAAGAGG,-1.14
7,ATCTTCAGCAGAATCTTCCGGT,0.075
8,TAGGATCTGCTGCCGCTGCTTG,-0.946
9,TCTGATGTCCAGGAGGTCGGTC,-0.593
10,ATGCTCTTCTCAATGTCCCGGC,-0.72
11,TATTTTAGCAGCAAGAGGCTGT,0.315
12,TCGTGGTACAGCGACTTGCCGT,-1.23
13,TAAATGTCAAAGAGGACTGGGG,-0.276
14,ATACTCTGATCTGATGTCCAGG,-0.494
15,TCCGCTTATACTCTGATCTGAT,-0.656
16,TTGAACTTGGACTCGTCTGTTC,-0.177
17,TCTTGAGACATTTCACCACGGC,-0.11
18,TATACTCTGATCTGATGTCCAG,-0.656
19,TTAGAAACAGACATTCTTTTGG,0.574
20,TTGAAAACTGCTACCAGGTGGG,-0.0336
21,TTCTGCTTTGTAGGCTCTGTTT,-1.4
22,TCTAGGACGGTGAATCTCGGGG,-0.586

# Molecular target: ANXA5
# Test: as above
# Settings: shRNA
row,Sequence,sensor-assay potency score (higher = more potent)
1,TAATCTTTTGAATACAATCATC,-1.12
2,TTTCTGTCAGTACTTTTTCATT,-1.52
3,TACACTTTAGTACTACAGCAGT,-0.815
